Assay results taken from the supplement of paper PMC9262897, “Low-cost anti-mycobacterial drug discovery using engineered E. coli” (Nature Communications, 2022).
Counter-ions that a name gives are not always drawn. ± gives the standard deviation of the averaged measurements.

system: E. coli TESEC Mtb Asd; experiment: growth (OD600 after 10 h); higher = more growth (less inhibition); conditions: arabinose induction (level): Low; compound 0.1 mM; raw OD600 reference: median of DMSO wells 0.417, cell-free background 0.041
Experimental: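 TESEC E. coli strains in which the native enzyme is deleted and replaced by arabinose-inducible Mtb Asd, DapB, CysH or TrpD, each grown in its selective medium. Strains were screened against the Prestwick library at 0.1 mM and 1% DMSO in 384-well format at low and high arabinose induction. Growth is read as OD600 after 10 h in triplicate.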

**Q.** For `CN1CCCC(n2nc(Cc3ccc(Cl)cc3)c3ccccc3c2=O)CC1` (centres undefined) [Azelastine HCl], which growth is on record?
**A.** The growth was 0.241 ± 0.056.

**Q.** `COC(=O)Nc1nc2ccc(SC(C)C)cc2[nH]1` [Methiazole] was tested. Which growth did it give?
**A.** The growth was 0.33 ± 0.048.

**Q.** For `CCCCNC(=O)NS(=O)(=O)c1ccc(C)cc1` [Tolbutamide], which growth is on record?
**A.** Its growth is 0.405 ± 0.074.

**Q.** For `CS(=O)(=O)OCCCCOS(C)(=O)=O` [Busulfan], which growth is on record?
**A.** Its growth is 0.414 ± 0.036.

**Q.** Which growth does the source give for `Fc1ccc([C@@H]2CCNC[C@H]2COc2ccc3c(c2)OCO3)cc1` [Paroxetine Hydrochloride] here?
**A.** Its growth is 0.176 ± 0.0037.

**Q.** For `CC1(C)O[C@@H]2C[C@H]3[C@@H]4C[C@H](F)C5=CC(=O)C=C[C@]5(C)[C@H]4[C@@H](O)C[C@]3(C)[C@]2(C(=O)CO)O1` [Flunisolide], which growth is on record?
**A.** The growth was 0.458 ± 0.025.

**Q.** Which growth does the source give for `CNCCc1ccccn1` [Betahistine mesylate] here?
**A.** Its growth is 0.4 ± 0.042.

**Q.** With `CC(C(=O)O)c1ccc(C(=O)c2cccs2)cc1` (centres undefined) [Suprofen] as the compound, how does the growth read?
**A.** The growth was 0.365 ± 0.054.

**Q.** Which growth does the source give for `CCCCCCCCNC(C)C(O)c1ccc(SC(C)C)cc1` (centres undefined) [Suloctidil] here?
**A.** The growth was 0.162 ± 0.074.

**Q.** For `CCCc1cc(C(N)=S)ccn1` [Prothionamide], which growth is on record?
**A.** Its growth is 0.388 ± 0.046.

**Q.** With `CCC[C@@H]1C[C@@H](C(=O)N[C@@H]([C@H]2O[C@H](SC)[C@H](O)[C@@H](O)[C@H]2O)[C@@H](C)O)N(C)C1` [Lincomycin hydrochloride] as the compound, how does the growth read?
**A.** Its growth is 0.204 ± 0.02.

**Q.** For `C[C@]12CC[C@@H]3c4ccc(O)cc4C[C@@H](CCCCCCCCC[S+]([O-])CCCC(F)(F)C(F)(F)F)[C@H]3[C@@H]1CC[C@@H]2O` (some centres undefined) [Fulvestrant], which growth is on record?
**A.** Its growth is 0.415 ± 0.041.

**Q.** Which growth does the source give for `CN(C)CCCSC(=N)N` [Dimaprit dihydrochloride] here?
**A.** Its growth is 0.409 ± 0.093.

**Q.** For `CN1CCN(c2c(F)cc3c(=O)c(C(=O)O)cn4c3c2SCC4)CC1` [Rufloxacin], which growth is on record?
**A.** The growth was 0.0499 ± 0.0012.

**Q.** How did the growth turn out when `CC(=O)OCC(=O)[C@@]1(OC(C)=O)[C@@H](C)C[C@H]2[C@@H]3C[C@H](F)C4=CC(=O)C=C[C@]4(C)[C@@]3(F)[C@@H](O)C[C@@]21C` [Diflorasone Diacetate] was run?
**A.** Its growth is 0.228 ± 0.008.

**Q.** `CS(=O)(=O)c1ccc([C@@H](O)[C@@H](CO)NC(=O)C(Cl)Cl)cc1` [Thiamphenicol] was tested. Which growth did it give?
**A.** Its growth is 0.0618 ± 0.0034.

**Q.** How did the growth turn out when `CSc1nc2cc(Cl)c(Oc3cccc(Cl)c3Cl)cc2[nH]1` [Triclabendazole] was run?
**A.** Its growth is 0.0583 ± 0.0045.

**Q.** With `CC(C)(CO)C(O)C(=O)NCCCO` (centres undefined) [Panthenol (D)] as the compound, how does the growth read?
**A.** Its growth is 0.409 ± 0.043.

**Q.** With `Cc1onc(-c2ccccc2Cl)c1C(=O)N[C@@H]1C(=O)N2[C@@H]1SC(C)(C)[C@@H]2C(=O)O` [Cloxacillin sodium salt] as the compound, how does the growth read?
**A.** The growth was 0.41 ± 0.046.

**Q.** For `OCCN(CCO)c1nc(N2CCCCC2)c2nc(N(CCO)CCO)nc(N3CCCCC3)c2n1` [Dipyridamole], which growth is on record?
**A.** Its growth is 0.0913 ± 0.034.

**Q.** `CN(C)CCN(Cc1ccc(Cl)cc1)c1ccccn1` [Chloropyramine hydrochloride] was tested. Which growth did it give?
**A.** Its growth is 0.43 ± 0.013.

**Q.** For `CCCCOC(=O)c1ccc(N)cc1` [Butamben], which growth is on record?
**A.** Its growth is 0.304 ± 0.11.

**Q.** With `Nc1c(Br)cc(Br)cc1CN[C@H]1CC[C@H](O)CC1` [Ambroxol hydrochloride] as the compound, how does the growth read?
**A.** Its growth is 0.318 ± 0.06.

**Q.** `C[C@]12CC[C@@H]3c4ccc(OS(=O)(=O)O)cc4CC[C@H]3[C@@H]1CCC2=O` [Estropipate] was tested. Which growth did it give?
**A.** Its growth is 0.413 ± 0.039.

**Q.** For `CC(NCCC(c1ccccc1)c1ccccc1)c1ccccc1` (centres undefined) [Fendiline hydrochloride], which growth is on record?
**A.** The growth was 0.04653 ± 0.00025.

**Q.** With `C[C@@H]1C[C@H]2[C@@H]3C[C@H](F)C4=CC(=O)C=C[C@]4(C)[C@@]3(F)[C@@H](O)C[C@]2(C)[C@@]1(O)C(=O)COC(=O)C(C)(C)C` [Flumethasone pivalate] as the compound, how does the growth read?
**A.** The growth was 0.319 ± 0.066.

**Q.** With `COc1cc(C(=O)NC2CCCNC2)cc(OC)c1OC` (centres undefined) [Troxipide] as the compound, how does the growth read?
**A.** The growth was 0.427 ± 0.057.

**Q.** `COCCc1ccc(OCC(O)CNC(C)C)cc1` (racemic) [Metoprolol-(+,-) (+)-tartrate salt] was tested. Which growth did it give?
**A.** Its growth is 0.466 ± 0.038.

**Q.** For `CC(Oc1c(Cl)cccc1Cl)C1=NCCN1` (centres undefined) [Lofexidine], which growth is on record?
**A.** Its growth is 0.464 ± 0.093.

**Q.** How did the growth turn out when `N#CC(c1ccc(Cl)cc1)c1c(Cl)cc(-n2ncc(=O)[nH]c2=O)cc1Cl` (centres undefined) [Diclazuril] was run?
**A.** Its growth is 0.0482 ± 0.002.

**Q.** For `Cc1cc(C(C)(C)CC(C)(C)C)ccc1OCCOCC[N+](C)(C)Cc1ccccc1` [Methyl benzethonium chloride], which growth is on record?
**A.** Its growth is 0.0608 ± 0.0092.

**Q.** How did the growth turn out when `CC(=O)CC(c1ccc([N+](=O)[O-])cc1)c1c(O)c2ccccc2oc1=O` (centres undefined) [Acenocoumarol] was run?
**A.** Its growth is 0.293 ± 0.051.

**Q.** With `COCC1=C(C(=O)OC(C)OC(=O)OC(C)C)N2C(=O)[C@@H](NC(=O)/C(=N\OC)c3csc(N)n3)[C@H]2SC1` (some centres undefined) [Cefpodoxime proxetil] as the compound, how does the growth read?
**A.** The growth was 0.179 ± 0.034.

**Q.** How did the growth turn out when `CC(=O)OCC(=O)[C@@]12OC(C)(C)O[C@@H]1C[C@H]1[C@@H]3C[C@H](F)C4=CC(=O)C=C[C@]4(C)[C@@]3(F)[C@@H](O)C[C@@]12C` [Fluocinonide] was run?
**A.** The growth was 0.505 ± 0.0079.
